Results taken from ChEMBL document CHEMBL1201862, “PubChem BioAssay data set” (2004).
In all, about 400,000 compounds went through this assay and about 2,100 (0.53%) were called active. Roughly 14% stayed inconclusive and do not appear here. No rule for the calls is given here. What follows is part of a selection rich in actives, with near analogues and random picks from the rest.

Target: Ataxin-2 (Homo sapiens) (UniProt Q99700)
Test: qHTS for Inhibitors of ATXN expression.
Assay type: functional

Chain of Ataxin-2 (Homo sapiens) (Q99700 whole entry): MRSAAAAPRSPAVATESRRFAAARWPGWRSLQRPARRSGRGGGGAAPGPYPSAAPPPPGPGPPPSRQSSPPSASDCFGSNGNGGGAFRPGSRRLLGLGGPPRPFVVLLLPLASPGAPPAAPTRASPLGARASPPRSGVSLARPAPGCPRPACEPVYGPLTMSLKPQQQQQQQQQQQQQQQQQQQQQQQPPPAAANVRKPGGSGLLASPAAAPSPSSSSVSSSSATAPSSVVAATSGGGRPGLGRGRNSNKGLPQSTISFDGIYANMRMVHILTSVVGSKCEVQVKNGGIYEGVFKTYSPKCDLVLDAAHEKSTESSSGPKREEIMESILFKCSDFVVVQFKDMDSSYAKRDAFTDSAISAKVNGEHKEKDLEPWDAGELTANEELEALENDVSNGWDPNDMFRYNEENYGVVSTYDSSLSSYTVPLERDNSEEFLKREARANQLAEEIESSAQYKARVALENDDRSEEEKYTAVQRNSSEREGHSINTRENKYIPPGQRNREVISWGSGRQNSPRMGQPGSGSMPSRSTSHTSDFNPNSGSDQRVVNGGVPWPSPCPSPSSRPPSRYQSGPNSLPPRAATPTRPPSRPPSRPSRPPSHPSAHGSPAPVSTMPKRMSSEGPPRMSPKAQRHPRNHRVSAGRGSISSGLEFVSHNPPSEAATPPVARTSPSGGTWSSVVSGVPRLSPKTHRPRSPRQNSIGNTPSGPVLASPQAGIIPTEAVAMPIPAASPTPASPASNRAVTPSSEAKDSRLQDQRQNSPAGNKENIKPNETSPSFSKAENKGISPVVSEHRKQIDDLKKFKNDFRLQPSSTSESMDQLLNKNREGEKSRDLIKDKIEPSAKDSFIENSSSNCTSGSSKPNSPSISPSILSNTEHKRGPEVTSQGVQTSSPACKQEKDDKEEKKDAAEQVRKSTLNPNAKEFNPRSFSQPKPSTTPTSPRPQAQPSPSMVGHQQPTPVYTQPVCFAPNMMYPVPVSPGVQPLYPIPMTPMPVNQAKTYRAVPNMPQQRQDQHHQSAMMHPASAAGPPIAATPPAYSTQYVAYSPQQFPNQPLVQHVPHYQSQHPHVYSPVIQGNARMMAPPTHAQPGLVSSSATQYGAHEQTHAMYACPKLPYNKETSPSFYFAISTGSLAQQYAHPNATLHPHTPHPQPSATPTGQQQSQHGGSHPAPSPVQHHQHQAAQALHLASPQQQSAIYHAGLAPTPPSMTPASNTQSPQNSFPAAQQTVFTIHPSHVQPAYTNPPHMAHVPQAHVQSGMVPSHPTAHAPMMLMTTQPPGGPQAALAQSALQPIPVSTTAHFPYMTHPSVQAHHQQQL

SMILES | Potency
c1ccc(COc2ncnc3c2ncn3CCCNC2CCN(Cc3ccccc3)CC2)cc1 | 39.8 µM (active)
O=C(CCl)N1N=C(c2cccs2)CC1c1ccco1 (stereo not drawn) | 5.32 µM (active)
CSc1nc(-c2ccc(N(C)C)cc2)c(C#N)c(=O)n1C | inactive
CC12CCC(C(=O)N(CC3CO3)C1=O)C2(C)C (stereo not drawn) | inactive
COc1ccc(S(=O)(=O)N2CCN(C(=O)c3cc4c(s3)CCCC4)CC2)cc1 | inactive
Cc1ccc(S(=O)(=O)NN=C2CCc3ccccc32)cc1 | inactive
CC(C)c1ccc(NC(=O)Nc2nc(C(N)c3ccccc3)cs2)cc1 (stereo not drawn) | 28.2 µM (active)
O=C(CCS(=O)(=O)c1ccccc1)N(CCCN1CCOCC1)c1nc2ccc(F)cc2s1 | 25.1 µM (active)
CN(C)c1ccc(N=Nc2nc3ccccc3n2C)cc1 | inactive
CC(C(=O)N1CCCCCC1)c1ccc([N+](=O)[O-])cc1 (stereo not drawn) | inactive
N#Cc1c(N)n(CCNC(=O)c2ccccc2)c2nc3ccccc3nc12 | inactive
CCN1CCN(c2cc(-c3ccccc3)nc3cc(-c4cccc(F)c4)nn23)CC1 | 17.8 µM (active)
COc1cc(CN2CCC3(CCC(CNC(=O)c4ccccc4)O3)CC2)cc(OC)c1 (stereo not drawn) | 11.2 µM (active)
CN1C(=O)/C(=N\c2ccc(Cl)cc2)c2c3ccccc3c(O)c3cccc1c23 | inactive
Cc1ccc(C(=O)OCC(=O)NCCc2ccc(F)cc2)cc1S(=O)(=O)N1CCOCC1 | inactive
CCCCC[C@H](O)/C=C/C1C(=O)C=C[C@H]1C/C=C\CCCC(=O)OC (stereo partly drawn) | 35.5 µM (active)
N#CC1=C(N)Oc2cc(N)ccc2C1c1ccccc1Cl (stereo not drawn) | inactive
Cc1ccc(S(=O)(=O)NC(C(=O)Oc2ccc3c(C)c(Cl)c(=O)oc3c2)c2ccccc2)cc1 (stereo not drawn) | inactive
COc1ccc(C)cc1Nc1n[n+](-c2ccccc2)c(-c2c(OC)ccc3ccccc23)s1 | 20 µM (active)
Cc1nn(-c2ccccc2)c(C)c1C(=O)Oc1ccccc1 | inactive
Nc1nc(N)c2ncc(C(=O)CCc3ccccc3)nc2n1 | inactive
Cn1c(C(=O)N2CCN(C(=O)c3ccco3)CC2)cc2c(=O)n3ccccc3nc21 | inactive
CCCCCn1c(N)c(C#N)c2nc3ccccc3nc21 | inactive
CC(=O)N1c2ccc(S(=O)(=O)NCCC(=O)Nc3ccc(Cl)cc3)cc2CC1C (stereo not drawn) | inactive
COc1cccc(-c2c(C#N)c(O)nc3c2-c2ccc(OC)cc2CC3)c1 | inactive
COc1ccc(NC(=O)CSc2nnc3n2CCCCC3)cc1 | inactive
COc1ccc(CCNc2ncnc3c2cnn3-c2cc(Cl)ccc2C)cc1 | 22.4 µM (active)

SMILES | Potency
COc1ccc2[nH]c(C(=O)N(Cc3ccccn3)Cc3ccccn3)cc2c1 | inactive
O=c1cc(Cl)c(-c2ccccc2)nn1Cc1ccc(Cl)cc1 | inactive
CCC(CC)C(=O)N(C)c1c(C)nc2c(OCCC3CCCCC3)cccn12 | 31.6 µM (active)
Cc1c(CCOC(=O)C23CC4CC(CC(C4)C2)C3)sc[n+]1CC#N | 31.6 µM (active)
NC(Cc1ccc(F)cc1)c1csc(Nc2nncc3ccccc23)n1 (stereo not drawn) | 39.8 µM (active)
O=[N+]([O-])c1cc(S(=O)(=O)N2CCCCCC2)ccc1Cl | 42.3 µM (active)
Cc1ccc(NNC2=C3N=NN=C3C=CC2=O)cc1 | 44.7 µM (active)
COc1ccc(-c2c(C#N)c(N)nc3sc(C(=O)c4ccccc4)c(N)c23)cc1 | inactive
OC1=C2C(=Nc3ccccc3SC2c2ccc(C(F)(F)F)cc2)c2ccccc21 (stereo not drawn) | 31.6 µM (active)
CCOc1ccc(CNC(=O)Nc2ccccc2)cc1 | inactive
CCN(c1ccccc1)S(=O)(=O)c1ccc(Cl)c(C(=O)N2CCCC2)c1 | inactive
CCOCCCn1c(=N)c(C(=O)NCc2cccnc2)cc2c(=O)n3ccccc3nc21 | inactive
CC(C)c1ccccc1NC(=O)Nc1nc(C(N)Cc2ccc(C(F)(F)F)cc2)cs1 (stereo not drawn) | 35.5 µM (active)
NC(=O)c1ccsc1NC(=O)Cc1ccc([N+](=O)[O-])cc1 | inactive
O=c1cc(-c2ccccc2)c2c(O)cc(O)cc2o1 | inactive
O=C(Nc1nc2c(s1)CN(Cc1ccccc1)CC2)C1CCC1 | inactive
O=C(NC(=S)N1CCN(c2ccc(C(F)(F)F)cc2[N+](=O)[O-])CC1)c1cccs1 | 39.8 µM (active)
O=c1nc2n(CCO)c3ccccc3cc-2c(=O)[nH]1 | inactive
O=c1c2sccc2nc(SCc2cc(=O)n3cc(Cl)ccc3n2)n1Cc1ccccn1 | inactive
Cc1cc(Cl)ccc1OCC(=O)OCC(=O)Nc1cccnc1Cl | inactive
COc1cc(/C=N/Nc2ccccn2)cc(OC)c1O | inactive
C=CCn1c2ccccc2c2nnc(SCCCn3c(=O)[nH]c4ccccc43)nc21 | 39.8 µM (active)
O=C(O)/C=C/c1cn(-c2ccccc2)nc1-c1cccs1 | inactive
O=C(O)CC/C(=N/NC(=O)CNC(=O)Cc1ccccc1)c1ccccc1 | inactive
COc1cc2oc3cc(C#Cc4ccc(N)cc4)ccc3c(=O)c2cc1OC | inactive
CCCCN=c1nc(S)n(-c2ccccc2)c(C)c1C(C)=O | 39.8 µM (active)
